In PubChem BioAssay (Tox21):
A number with no mark means an inactive call. Entries that show only a call come without a potency. The source made the active and inactive calls. The call rests on the fitted dose curve; in most records, active means well fitted curve in the direction sought with a large enough effect in the repeat runs; inconclusive means weak or mixed curves; inactive means flat fitted curve, though single readings scatter.

Assay: qHTS assay to test for compound auto fluorescence at 460 nm (blue) in HepG2 cell free culture (AID 720685)
Conditions: Cell-free culture medium, blue autofluorescence 405/460 nm; series mostly up to 91.3 µM
Source text: U.S. Tox21 Program National Center for Advancing Translational Sciences [NCATS] NIH Chemical Genomics Center [NCGC] U.S. Environmental Protection Agency [EPA] National Institutes of Environmental Health Sciences [NIEHS] National Toxicology Program [NTP] U.S. Food and Drug Administration [FDA] Tox21 Assay Overview: Compound auto fluorescence often interferes with screening of the compound library against various biological targets and signaling pathways. Some of these compounds may have fluorophoric properties. Such properties may interfere with the assay outputs resulting in false positives and/or negatives. To decrease such complications and ensure the compound activities are relevant in terms of biological response, the Tox21 10K compound library was screened for auto fluorescence. From the fluorophores used as reporter signals in our screening assays, the auto fluorescence equivalencies of compounds against three fluorophores have been evaluated: Triamterene, Fluorescein and Rose Bengal sodium for blue, green and red fluorescence, respectively. The fluorescence intensities were measured using Excitation/Emission wavelengths at 405/460nm, 485/535nm and 540/590nm for blue, green and red labels, respectively. This assay includes the blue fluorescence data.
Tox21 Assay Protocol Summary: 5 uL of culture medium (MEM containing 10% FBS) per well was dispensed into black wall/clear bottom 1536-well plates using a Multidrop Combi Dispenser (ThermoFisher Scientific, Waltham, MA). After 23 nL compound or DMSO vehicle was transferred into assay plate by a pintool work station (Kalypsys, San Diego, CA), fluorescence intensities in the assay plates were measured by an Envision (PerkinElmer, Shelton, CT) plate reader using three labels for measuring blue, green and red fluorescence at […] 460, 535 and 590nm respectively.

Compound	Potency	fluorescence, % of fluorescent control
Clc1cc(Cl)nc(Cl)n1	inactive	–
O=C(O)c1cccc(-c2noc(-c3ccccc3F)n2)c1	inactive	–
C=C(C)CCCC(C)CCO (stereo not given)	inactive	–
c1ccc2sc(SN(C3CCCCC3)C3CCCCC3)nc2c1	inactive	–
CCC1NC(=O)c2cc(S(N)(=O)=O)c(Cl)cc2N1 (stereo not given)	–	-0.0342% [at 18.6 µM]
O=[N+]([O-])c1ccc(O/N=C/c2cc(Br)c(O)c(Br)c2)c([N+](=O)[O-])c1	inactive	–
O=Cc1c2ccccc2c(Cl)c2ccccc12	inactive	–
CC(=O)OCC(=O)NCCCOc1cccc(CN2CCCCC2)c1	inactive	–
CN(C(=O)CN(CCO)CC(=O)N(C)C(C)(C)Cc1ccccc1)C(C)(C)Cc1ccccc1	–	-0.036% [at 18.6 µM]
O=C(Cn1ccnc1[N+](=O)[O-])NCCO	inactive	–
C=C1c2cccc(O)c2C(O)=C2C(=O)[C@]3(O)C(O)=C(C(N)=O)C(=O)[C@@H](N(C)C)[C@@H]3[C@@H](O)[C@H]12	–	1.61% [at 18.6 µM]
OCCOCC#CCOCCO	inactive	–
CCOC(=O)[C@H](CCc1ccccc1)N[C@@H](C)C(=O)N(CC(=O)O)C1Cc2ccccc2C1	inactive	–
FC(F)(F)c1ccccc1Cl	inactive	–
COc1cc(C(=O)NCCCCCC(=O)O)cc(OC)c1OC	inactive	–
CCC1CO1 (stereo not given)	inactive	–
N#CCCN(CCO)CCO	inactive	–
C=CCc1ccccc1OCC(O)CNC(C)C (stereo not given)	inactive	–
C[C@@H](O)[C@H]1C(=O)N2C(C(=O)O)=C([C@H]3CCCO3)S[C@H]12	inactive	–
CN(C)CCN1C(=O)c2ccccc2N(C)c2ccccc21	inactive	–

Compound	Potency	fluorescence, % of fluorescent control
CN1C[C@H](C(=O)N[C@]2(C)O[C@@]3(O)[C@@H]4CCCN4C(=O)[C@H](Cc4ccccc4)N3C2=O)C[C@@H]2c3cccc4[nH]cc(c34)C[C@H]21	inactive	–
O=C(O)CCCCCCCCCCCBr	inactive	–
CCCCN1CCCC1C(=O)Nc1c(C)cc(C)cc1C (stereo not given)	inactive	–
CCn1cc(C(=O)O)c(=O)c2cc(F)c(N3CCNCC3)cc21	inactive	–
O=[N+]([O-])c1cc(C2CCCCC2)c(O)c([N+](=O)[O-])c1	inactive	–
CC(C)C=O	inactive	–
COc1ccccc1Oc1c(NS(=O)(=O)c2ccc(C(C)(C)C)cc2)nc(-c2ncccn2)nc1OCCO	inactive	–
COc1cc(Nc2c(C#N)cnc3cc(OCCCN4CCN(C)CC4)c(OC)cc23)c(Cl)cc1Cl	inactive	–
C(=C\c1ccccc1)/c1ccccc1	inactive	–
CCOC(C)=O	inactive	–
COC(=O)CCS	inactive	–
Cc1cc(=O)c2c(O)c3c(O)cc(=O)c4c3c3c(cc(O)c1c23)C(C)(C)C=4O	inactive	–
CCCC(C(=O)OCCN(CC)CC)(c1ccccc1)c1ccccc1	inactive	–
CC1(C)S[C@@H]2[C@H](NC(=O)C(c3ccccc3)S(=O)(=O)O)C(=O)N2[C@H]1C(=O)O (stereo not given in full)	inactive	–
Cc1ccccc1S	inactive	–
CCCCCCCCN	inactive	–
NC(=O)c1ccncc1	inactive	–
CN(C)CCC=C1c2ccccc2C=Cc2ccccc21	inactive	–
OC(CCN1CCCC1)(c1ccccc1)C1CCCCC1 (stereo not given)	–	0.0206% [at 18.6 µM]
COc1ncnc(NS(=O)(=O)c2ccc(N)cc2)c1OC	inactive	–
